Active and inactive are the calls of the source.

Test system in one assay: not listed separately
Kind of assay: S6 kinase pathway phospho-S6 level changes – cell-based, A549, cytoblot, luminescence, serum-stimulated, primary screen (AID 1158).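 Further: serum-stimulated A549 lung adenocarcinoma cells; signal is phosphorylated S6 detected by cytoblot immunostaining with HRP secondary.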 The settings on record: 5 h, higher = more signal.
For `CC(CO)N1C(=O)[C@@H]2C3C(=O)OCCC/C=C\[C@H]3OC23C=CCN(Cn2nnc4ccccc42)C(=O)[C@@H]13` (stereo partly drawn), the z-score turned out to be 0.282.
Compound `COC(=O)[C@@]1(Cc2ccc(OC)cc2)[C@H]2c3cc(C(=O)N(C)C)n(CCc4c[nH]c5ccc(O)cc45)c3C[C@H]2CN1C(=O)c1ccccc1` showed a z-score of 0.092.
Take `O=c1cccc(-c2cccc(Cl)c2)o1`: the z-score is -0.717.
With `O=C1O[C@H](c2ccccc2)[C@H](c2ccccc2)N2[C@H]1[C@@H](C(=O)O)[C@]1(C(=O)Nc3ccccc31)[C@H]2c1ccc(O)cc1`, the z-score is 0.374.
Still for that read-out and setting: the figure for `COCCOC(=O)N1C(=O)[C@@]2(c3ccccc31)[C@H](C(=O)N1CCN(c3ncccn3)CC1)[C@H]1C(=O)O[C@H](c3ccccc3)[C@H](c3ccccc3)N1[C@@H]2c1ccc(OCCO)cc1` is 0.242; for `CCOC(=O)C1=C[C@@H](c2ccccc2)N(S(=O)(=O)c2ccc(C)cc2)[C@H]1c1cccc(Cl)c1` it is -0.645.
On the same count and under the same terms, the same measure for `O=C1c2ccccc2[C@](Cc2ccccc2I)(C(=O)NCCN2CCOCC2)[C@H](c2ccc(CO)cc2)N1Cc1ccccc1`: -0.0041; for `O=C(O)[C@H]1C[C@H]2C(=O)N3CCC[C@H]3C(=O)N2[C@H]1c1cccc(OCCO)c1`: 0.557.

The target in another assay is NADPH oxidase 2 (Homo sapiens) (UniProt P04839). Kind of assay: compounds shifting NOX2 Amplex Red fluorescence – cell-based, HEK293-NOX2, PMA-stimulated, NOX inhibitor project, primary screen (AID 1159). Further: test concentration not given here. As to conditions: 45 min, higher = more signal, called active from +8 up or from −8 down.
Chain of NADPH oxidase 2 (Homo sapiens) (P04839 whole entry, looked up): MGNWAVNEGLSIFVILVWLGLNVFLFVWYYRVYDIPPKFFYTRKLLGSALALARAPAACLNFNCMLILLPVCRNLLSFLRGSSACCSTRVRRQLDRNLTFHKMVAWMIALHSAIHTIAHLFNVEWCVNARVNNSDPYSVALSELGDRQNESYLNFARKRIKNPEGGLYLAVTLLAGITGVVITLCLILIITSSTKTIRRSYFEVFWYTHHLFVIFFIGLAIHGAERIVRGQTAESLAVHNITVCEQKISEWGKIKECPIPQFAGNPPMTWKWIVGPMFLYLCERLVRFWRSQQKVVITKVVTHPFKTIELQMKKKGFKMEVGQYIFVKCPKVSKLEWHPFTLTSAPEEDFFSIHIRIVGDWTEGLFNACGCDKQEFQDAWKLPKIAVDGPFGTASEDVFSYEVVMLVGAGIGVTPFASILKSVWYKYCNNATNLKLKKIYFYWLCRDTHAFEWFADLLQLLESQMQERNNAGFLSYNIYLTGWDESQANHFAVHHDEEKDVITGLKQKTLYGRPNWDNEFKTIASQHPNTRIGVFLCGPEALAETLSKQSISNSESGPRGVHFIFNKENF
For the compound `O=C1C[C@]2(c3ccc([N+](=O)[O-])cc3)C(=O)N(Cc3ccccc3)c3cc(CO)ccc3[C@H]2N1CC12CC3CC(CC(C3)C1)C2`, the z-score was 0.135 (inactive).
Same read-out and setting: the same measure for `Cc1c(NC(=O)/C(C#N)=C/C=C/c2ccc(N(C)C)cc2)c(=O)n(-c2ccccc2)n1C`: -2.41 (inactive); for `COCCOC(=O)N1C(=O)[C@@]2(c3ccccc31)[C@H](c1ccc(OCCO)cc1)N1[C@H](c3ccccc3)[C@H](c3ccccc3)OC(=O)[C@H]1[C@@H]2C(=O)Nc1nc2ccccc2s1`: 1.13 (inactive); for `COCCCNC(=O)[C@@]1(Sc2ccc(C)cc2)CC(=O)N(Cc2cc(C(F)(F)F)cc(C(F)(F)F)c2)[C@@H]1c1ccc(CO)cc1`: 0.242 (inactive).
On the same count and under the same terms, the figure for `CCCC[C@@H]1C[C@H]1[C@@H](NC(=O)c1ccccc1)c1ccc(Cl)cc1` is -0.093 (inactive); for `CC(C)C(CO)N1C(=O)[C@]2(C)C3C(=O)OCCC/C=C\[C@H]3OC23C=CCN(c2ccc(Cl)cc2)C(=O)[C@@H]13` (stereo partly drawn) it is 1.47 (inactive); for `COC(=O)[C@@]1(Cc2ccc(OC)cc2)[C@H]2c3cc(C(=O)N4CCCC4)n(CCc4cc5ccccc5[nH]4)c3C[C@H]2CN1C(=O)c1ccccc1` it is 0.00439 (inactive).
Same read-out and setting: the same measure for `CCCC[C@@H]1C[C@H]1[C@@H](NC(=O)c1cccnc1)c1ccc(-c2ccccc2)cc1`: -1.01 (inactive).
`[N-]=[N+]=Nc1ccccc1[C@@H]1OC(c2ccc(OCCCO)cc2)=N[C@]1(CCS(=O)(=O)c1ccccc1)C(=O)NCCN1CCOCC1`: the z-score is -3.49 (inactive).
For `C[C@@H](OCc1ccccc1)C1NC(=O)[C@@]23C(=O)N[C@@H](Cc4ccccc4)C2[C@H](C)[C@@]2(C)O[C@H]2C3/C=C/C/C=C\CNC(=O)CNC1=O` (stereo partly drawn), the z-score was 1.01 (inactive).
In the case of `C=C(CCCC)/C(=C/C[C@@H](OC(=O)c1ccncc1)c1cccc(OCCO)c1)c1cnc2ccccc2c1`, the z-score was -1.21 (inactive).
With `CC(=O)n1cc(C(O)C2C=CC3C(=O)N(c4ccccc4)C(=O)C3N2Nc2ccccc2)c2ccccc21` (stereo not drawn), the z-score is -3.07 (inactive).
`C=CCN1C(=O)[C@]2(CC=C)N=C(c3ccc(OCCCO)cc3)O[C@@H]2c2ccccc21`: the z-score is -1.13 (inactive).
Same read-out and setting: the same measure for `CCOC(=O)C[C@H]1[C@H](OC(=O)Cc2ccc3c(c2)OCO3)[C@@H](NC(=O)C2CCCCC2)c2cc(OCCCO)ccc2N1C(=O)c1ccc2ccccc2n1`: -1.86 (inactive); for `O=C1O[C@@H](c2ccccc2)[C@@H](c2ccccc2)N2[C@@H](c3ccccc3OCCO)[C@]3(C(=O)Nc4ccc(C#CC5=CCCCC5)cc43)[C@@H](C(=O)NC[C@H](O)c3ccccc3)[C@H]12`: 1.74 (inactive).
Consider `O=C1OCC=C[C@H]2OC34C=CCN(Cn5nnc6ccccc65)C(=O)[C@H]3N(CCCCCCO)C(=O)[C@@H]4[C@@H]12` (stereo partly drawn), for which the z-score was 1.77 (inactive).
Same read-out and setting: the same measure for `COCCCNC(=O)[C@]1(Cc2ccccc2N=[N+]=[N-])N=C(c2ccc(OCCCO)cc2)O[C@@H]1c1ccccc1N=[N+]=[N-]`: -1.23 (inactive); for `CC(C)c1ccc(NN2C(C(O)c3ccco3)C=CC3C(=O)N(c4ccccc4)C(=O)C32)cc1` (stereo not drawn): -1.67 (inactive); for `Cc1ccc(S[C@]2(C(=O)NCC(C)C)CC(=O)N(Cc3ccccc3Cl)[C@@H]2c2ccc(CO)cc2I)cc1`: 2.55 (inactive).
Consider `C=CCC(OC(C)=O)[C@@H]1[C@@H](N(Cc2ccc(-c3ccccc3)cc2)C(=O)c2cccc3ccccc23)c2cc(OCCCO)ccc2N1C(=O)Cc1ccc2ccccc2c1` (stereo partly drawn), for which the z-score is 0.949 (inactive).
On the same count and under the same terms, the same measure for `CC=CC(O)C1C=CC2C(=O)N(C)C(=O)C2N1Nc1ccc([N+](=O)[O-])cc1[N+](=O)[O-]` (stereo not drawn): -0.379 (inactive); for `CC(C)(C)OC(=O)CC[C@]1(C(=O)NCCN2CCOCC2)N=C(c2ccc(OCCCO)cc2)O[C@H]1c1ccccc1`: 0.618 (inactive); for `CCCCC(=C=CC[C@@H](O)c1ccc(OCCO)cc1)C[C@@H](O)COCc1ccccc1`: -2.67 (inactive).
Still for that read-out and setting: the figure for `COC(=O)[C@H](Cc1ccccc1)N1CC(/C=C/C2CC2)=C[C@@H]1[C@@H](O)Cc1ccccc1` is -0.193 (inactive); for `COCCOC(=O)N1C(=O)[C@@]2(c3cc(C#CCC(C(=O)OC)C(=O)OC)ccc31)[C@H](c1ccc(OCCO)cc1)N1[C@H](c3ccccc3)[C@H](c3ccccc3)OC(=O)[C@H]1[C@@H]2C(=O)N1CCN(c2ncccn2)CC1` it is -0.105 (inactive).
As for `CN(C)C(=O)[C@]1(CCC(=O)OC(C)(C)C)N=C(c2ccc(OCCCO)cc2)O[C@@H]1c1ccccc1`, the z-score was 1.24 (inactive).
`COCCOC(=O)N1C(=O)[C@@]2(c3cc(C#CC4(O)CCCCCC4)ccc31)[C@H](C(N)=O)[C@H]1C(=O)O[C@H](c3ccccc3)[C@H](c3ccccc3)N1[C@@H]2c1ccccc1OCCO`: the z-score is 2.63 (inactive).
Same read-out and setting: the same measure for `CC(CO)N1C(=O)[C@@H]2C3C(=O)OCCC/C=C\[C@H]3OC23C=CCN(Cn2nnc4ccccc42)C(=O)[C@@H]13` (stereo partly drawn): 1.32 (inactive); for `COC(=O)[C@@]1(Cc2ccc(OC)cc2)[C@H]2c3cc(C(=O)N(C)C)n(CCc4c[nH]c5ccc(O)cc45)c3C[C@H]2CN1C(=O)c1ccccc1`: 0.689 (inactive); for `O=c1cccc(-c2cccc(Cl)c2)o1`: -0.16 (inactive).
As for `O=C1O[C@H](c2ccccc2)[C@H](c2ccccc2)N2[C@H]1[C@@H](C(=O)O)[C@]1(C(=O)Nc3ccccc31)[C@H]2c1ccc(O)cc1`, the z-score is -0.295 (inactive).
Consider `COCCOC(=O)N1C(=O)[C@@]2(c3ccccc31)[C@H](C(=O)N1CCN(c3ncccn3)CC1)[C@H]1C(=O)O[C@H](c3ccccc3)[C@H](c3ccccc3)N1[C@@H]2c1ccc(OCCO)cc1`, for which the z-score is 0.351 (inactive).
On the same count and under the same terms, the figure for `CCOC(=O)C1=C[C@@H](c2ccccc2)N(S(=O)(=O)c2ccc(C)cc2)[C@H]1c1cccc(Cl)c1` is 0.14 (inactive).
Regarding `O=C1c2ccccc2[C@](Cc2ccccc2I)(C(=O)NCCN2CCOCC2)[C@H](c2ccc(CO)cc2)N1Cc1ccccc1`, the z-score was 0.744 (inactive).
On the same count and under the same terms, the same measure for `O=C(O)[C@H]1C[C@H]2C(=O)N3CCC[C@H]3C(=O)N2[C@H]1c1cccc(OCCO)c1`: -0.117 (inactive).
